Inconclusive results are not listed. Calls of active or inactive are those of the source. Unless noted, the call rests on the fitted dose curve; in most records, active means well fitted inhibition curve with a large enough effect; inconclusive means small, poorly fitted or top-dose-only effect; inactive means flat fitted curve, though single readings scatter.

The nature of assay [1]: S16 Schwann cell PMP22 intronic element beta-lactamase assay (AID 624044; calls by dose curve; further: nearly all actives have a fitted effect of over 15% in size). As to conditions: S16 rat Schwann cells, PMP22 element beta-lactamase FRET, 24 h; ratio activity, negative = inhibition: at 38.3 µM (top of the series). The procedure, abridged: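 Rat S16 Schwann cells with beta-Lac driven by a PMP22 intronic element, compound-treated 24 h at 37 °C. LiveBLAzer FRET B/G read: 460 nm normalized to potassium clavulanate vs DMSO; 535 nm FRET as viability; concentration-effect curves classified.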

In another assay the test system is AA1029. Put plainly: qHTS profiling for inhibitors of Plasmodium falciparum proliferation (AID 504749). Further: nearly all actives have a fitted effect of over 60% in size. Further: potency means the concentration at half of the fitted maximal effect. The settings on record: P. falciparum in erythrocytes, SYBR Green DNA, 72 h; series mostly up to 28.7 µM. The procedure, abridged:
(§1)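 Readout was DNA-dye fluorescence from lysed cultures, ex 485/em 535 nm. Parasitized red cells had grown 72 h with compound; data scaled between 0.29 uM artemisinin and DMSO wells and corrected using vehicle-only plates.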
(In general: Quantitative high-throughput screening tests each substance at several concentrations.)

A further assay concerns ATS189. The description is as above. The settings on record: P. falciparum in erythrocytes, SYBR Green DNA, 72 h; series mostly up to 28.7 µM. Summed up:
as §1

The test system of the next assay is C2A. The description is as above. As to conditions: P. falciparum in erythrocytes, SYBR Green DNA, 72 h; series mostly up to 28.7 µM. Summed up:
as §1

The test system of the next assay is CP194. The description is as above. As to conditions: P. falciparum in erythrocytes, SYBR Green DNA, 72 h; series mostly up to 28.7 µM. Summed up:
as §1

In another assay the test system is CP201. Described as above. As to conditions: P. falciparum in erythrocytes, SYBR Green DNA, 72 h; series mostly up to 28.7 µM. The procedure, abridged:
as §1

The subject of another assay is CP203. The description is as above. The settings on record: P. falciparum in erythrocytes, SYBR Green DNA, 72 h; series mostly up to 28.7 µM. The procedure, abridged:
as §1

The test system of the next assay is CP217. The description is as above. The settings on record: P. falciparum in erythrocytes, SYBR Green DNA, 72 h; series mostly up to 28.7 µM. The procedure, abridged: as §1
Another assay relates to CP256. The description is as above. As to conditions: P. falciparum in erythrocytes, SYBR Green DNA, 72 h; series mostly up to 28.7 µM. The procedure, abridged: as §1
Another assay has as its system CP297. The description is as above. As to conditions: P. falciparum in erythrocytes, SYBR Green DNA, 72 h; series mostly up to 28.7 µM. The procedure, abridged: as §1
The subject of another assay is CP305. The description is as above. As to conditions: P. falciparum in erythrocytes, SYBR Green DNA, 72 h; series mostly up to 28.7 µM. Summed up:
as §1

In a further assay the test system is CP325. The assay is described as above. As to conditions: P. falciparum in erythrocytes, SYBR Green DNA, 72 h; series mostly up to 28.7 µM. Summed up:
as §1

The next assay relates to PC49. The description is as above. As to conditions: P. falciparum in erythrocytes, SYBR Green DNA, 72 h; series mostly up to 28.7 µM. The procedure, abridged: as §1
The next assay has as its system CP237. The assay is described as above. As to conditions: P. falciparum in erythrocytes, SYBR Green DNA, 72 h; series mostly up to 28.7 µM. Summed up:
as §1

For the next assay, the system named is CP250. The assay is described as above. The settings on record: P. falciparum in erythrocytes, SYBR Green DNA, 72 h; series mostly up to 28.7 µM. The procedure, abridged:
as §1

For a further assay, the system named is CP268. Described as above. As to conditions: P. falciparum in erythrocytes, SYBR Green DNA, 72 h; series mostly up to 28.7 µM. The procedure, abridged: as §1
The subject of a further assay is HB3. The assay is described as above. As to conditions: P. falciparum in erythrocytes, SYBR Green DNA, 72 h; series mostly up to 28.7 µM. Summed up:
as §1

The next assay has as its system AS120. Described as above. The settings on record: P. falciparum in erythrocytes, SYBR Green DNA, 72 h; series mostly up to 28.7 µM. The procedure, abridged: as §1
The test system of a further assay is PC15. The assay is described as above. As to conditions: P. falciparum in erythrocytes, SYBR Green DNA, 72 h; series mostly up to 28.7 µM. Summed up:
as §1

Another assay concerns TAB109. Described as above. As to conditions: P. falciparum in erythrocytes, SYBR Green DNA, 72 h; series mostly up to 28.7 µM. Summed up: as §1

`Oc1cc2cc(CCN3CCN(c4nsc5ccccc45)CC3)c(Cl)cc2[nH]1`: the Potency entry (in [1]; in the assay with AA1029; in the assay on ATS189; in the assay with C2A; in the assay on CP194; in the assay with CP201) was “inactive” throughout. Besides, the Potency result in the assay on CP203, in the assay on CP217, in the assay with CP256, in the assay on CP297, in the assay with CP305 and with CP325 was “inactive” in each case. The Potency entry in the assay on PC49 was “inactive”.
On to `C=CCN1CC(C(=O)N(CCCN(C)C)C(=O)NCC)CC2c3cccc4[nH]cc(c34)CC21` (configuration not stated), for which the Potency result (in assay [1]; with CP194; in the assay with CP201; in the assay on CP250; in the assay with CP268; with CP297) was “inactive” throughout. The Potency entry in the assay on CP305, in the assay on CP325, with HB3 and in the assay with PC49 was “inactive” in each case. For the same compound, the Potency in the assay on CP237 was 8.91 µM (active).
Regarding `Cc1cc(O)c2c(c1)OC1(C)CCC3C(C)(C)CCCC34COC2C14` (configuration not stated), the Potency result (in assay [1]; in the assay with C2A; in the assay with CP201; in the assay with CP256; in the assay on CP325) was “inactive” throughout. The Potency with AA1029 was 10 µM (active).
With `C=C1CC2C3C=C(C)C4=CC(=O)CCC4(C)C3CCC2(C)[C@@]1(OC(C)=O)C(C)=O` (some centres not stated), the Potency entry (in assay [1]; in the assay on AS120; with C2A; with CP237; in the assay on CP250; in the assay on PC15) was “inactive” in each case. The Potency entry with PC49 and with TAB109 was “inactive” throughout.
Turning to `C=C1CC[C@H](O)C/C1=C/C=C1\CCC[C@]2(C)[C@@H]([C@H](C)CCCC(C)(C)O)CC[C@@H]12`, the results for the Potency with AA1029, in the assay with AS120 and in the assay on CP297 were 12.6 µM (active), 10 µM (active) and 13.5 µM (active), respectively. The Potency result in the assay with CP194, in the assay with CP201, in the assay with CP203, in the assay on CP268, in the assay on CP305 and in the assay with CP325 was “inactive” in each case.
Regarding `C=C1CCC(O)C/C1=C/C=C1\CCC[C@]2(C)[C@@H]([C@H](C)/C=C/[C@H](C)C(C)C)CC[C@@H]12` (some centres not stated), the Potency result (in assay [1]; with AA1029; with CP194; in the assay on CP201; in the assay on CP203; in the assay on CP237) was “inactive” throughout. The Potency entry with CP268, with CP297, in the assay on CP305 and in the assay on CP325 was “inactive” each time.
As to `CC1=C(/C=C/C(C)=C\C=C\C(C)=C\C=C\C=C(C)\C=C\C=C(C)\C=C\C2=C(C)C[C@@H](O)CC2(C)C)C(C)(C)C[C@H](O)C1`, the Potency entry (in [1]; in the assay on CP194; with CP201; with CP203; with CP256; with CP268) was “inactive” throughout. Besides, the Potency result in the assay on CP305 and in the assay on CP325 was “inactive” throughout. Besides, the Potency with AA1029 is 12.6 µM (active); in the assay on AS120, 12.6 µM (active); in the assay on CP237, 11.2 µM (active); in the assay on HB3, 10 µM (active); with PC49 it was 7.08 µM (active).
For `C[C@@H]1CC2[C@@H]3C[C@H](F)C4=CC(=O)C(Cl)=C[C@]4(C)[C@@]3(F)[C@H](O)C[C@]2(C)[C@@]1(O)C(=O)CO` (some centres not stated), the Potency entry in the assay with ATS189, in the assay on CP194, in the assay with CP201, with CP217, in the assay on CP250 and in the assay on CP256 was “inactive” each time. The Potency result in the assay with CP268, with CP297, in the assay with CP305, in the assay with CP325, in the assay on HB3 and in the assay with PC15 was “inactive” each time. The Potency result in the assay on PC49 was “inactive”.
Turning to `COC(=O)C1[C@@H](OC)C(OC(=O)COc2ccc(OC)cc2)C[C@@H]2CN3CCc4c([nH]c5cc(OC)ccc45)[C@H]3C[C@H]12` (some centres not stated), the Potency entry (in [1]; with CP201; with CP203; in the assay on CP297; in the assay on CP325; with PC49) was “inactive” throughout. Moreover, the Potency in the assay on AA1029 was 10 µM (active); in the assay on AS120, 11.2 µM (active); with ATS189, 11.2 µM (active); with CP217 it was 11.2 µM (active); in the assay with HB3, 12.6 µM (active).
In the case of `C=C1N[C@]2(C(=O)COC(C)=O)[C@@H](C[C@H]3[C@@H]4CCC5=CC(=O)C=C[C@]5(C)[C@H]4[C@@H](O)C[C@@]32C)O1`, the Potency entry (in assay [1]; in the assay with CP237; with CP256; in the assay with CP297; in the assay on HB3; in the assay with PC15) was “inactive” in each case. Further, the Potency result with PC49 and in the assay on TAB109 was “inactive” in each case.

Values taken from PubChem BioAssay (NCATS).
